Among the data in PubChem BioAssay AID1578 (Sanford-Burnham Center for Chemical Genomics, 2009) are inhibition values, retold here.

Structures are written as SMILES. Hit rate of the full screen: of about 290,000 compounds, about 3,000 (1%) were called active. This is one part of a sample in which actives are shown more often than they occur. A number with no mark means an inactive call. Rule as the data show it: active = inhibition mostly above about 36% (no sharp cut-off); inactive = mostly below about 34%.

The nature of this assay: NOD1 signaling inhibitors, primary screen, cell-based, luminescence, uHTS (AID 1578).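 Also: HEK-293T reporter cells stimulated with the NOD1 agonist gamma-tri-DAP.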 Conditions: NOD1-driven NF-kB luciferase reporter cells, at 4 µM, active compounds read high. On the technique in general: A reporter such as luciferase makes a cellular process visible.
Regarding `O=C(COC(=O)c1cc(-c2ccc(Cl)s2)nc2ccccc12)NCc1ccco1`, the inhibition – broadly, the drop in the measured response relative to a control, in per cent – was -9.8%.

On to `N#Cc1c(Sc2ncc(C(F)(F)F)cc2Cl)nsc1C/C=N\OCc1c(F)cccc1Cl`, for which the inhibition is 23.5%.

In the case of `O=C(Nc1nccs1)c1ccc(N2CCOCC2)c([N+](=O)[O-])c1`, the inhibition was -45.2%.

As to `CC12CCC(=O)N1C(C(=O)Nc1nnc(SCc3ccccc3F)s1)CS2` (stereo not drawn), the inhibition is -32.1%.

On to `CN1CCCC1=Nc1c2c(nc3ccccc13)N(C)CC2`, for which the inhibition is -12.3%.

On to `Oc1ccc(NC(=S)N=Nc2c(O)[nH]c3ccccc23)cc1`, for which the inhibition was -25.5%.

As for `C[C@]12CC(O)C3C(CCC4=CC(=O)CC[C@@]43C)C1CCC2c1csc(-c2ccccc2)n1` (stereo partly drawn), the inhibition was 15.3%.

`COCCNC(=O)c1cc2cc3ccc(OC)cc3nc2o1`: the inhibition is 4.6%.

Take `CCc1nc2ccccc2c(C(=O)OCC(=O)Nc2ccc(S(=O)(=O)N3CCOCC3)cc2)c1C`: the inhibition was -22%.

For the molecule `O=C(O)c1ccc(-c2nc3ccccc3[nH]2)cc1`, the inhibition is -38.1%.

For `COC(=O)c1ccc(CNC(=O)N2CCN(S(=O)(=O)c3ccc(C)cc3)CC2)cc1`, the inhibition was -19.3%.

Consider `Cc1cc(=O)[nH]c(N/N=C/c2ccc(-c3ccc(F)cc3)o2)n1`, for which the inhibition is -56.3%.

`O=C(CSc1nc2ccccc2c(=O)n1CCCN1CCOCC1)c1c[nH]c2ccccc12`: the inhibition is 41%.

For the molecule `CCn1c2ccccc2c2cc(C3C(C#N)=C(N)Oc4n[nH]c(COC)c43)ccc21` (stereo not drawn), the inhibition is 54.9% (active).

As to `Cc1cccc(C)c1NC(=O)NC1(C(=O)N2CCN3CCCC3C2)CCCCC1` (stereo not drawn), the inhibition was -19.2%.

Turning to `COc1ccc(CCNC(=O)c2ccc(-c3ccc([N+](=O)[O-])cc3Cl)o2)cc1`, the inhibition was 4.2%.

On to `Cn1ncc2c(O/N=C(\N)c3ccc(C(F)(F)F)cc3)ncnc21`, for which the inhibition is -5.2%.

`Cc1ccc(S[C@@H](CCN2CC[C@H](O)CCC2=O)c2ccccc2)cc1`: the inhibition was -12.3%.

On to `Cc1[nH]n(-c2ccccc2)c(=S)c1C=NCCCN=Cc1c(C)[nH]n(-c2ccccc2)c1=S`, for which the inhibition was 88.7% (active).

`CCOC(=O)c1ccccc1NC(=O)CSc1ccc(-c2cccnc2)nn1`: the inhibition was 59.2% (active).

On to `COc1ccc(CCNC(=O)c2oc3ccc(OC)cc3c2C)cc1`, for which the inhibition was -13.3%.

As for `CN1CCN(c2ccc(-c3ccc4ccccc4n3)cc2)CC1`, the inhibition is 90.2% (active).

Turning to `O=C1N=C2N(CCN3CCCCC3)c3ccccc3N2/C1=C\c1ccc([N+](=O)[O-])o1`, the inhibition was 84.9% (active).

As to `COC(=O)c1cc2sc(Cl)cc2n1CC(=O)Nc1cccc(SC)c1`, the inhibition is 1.3%.

`CCCCN(c1ccccc1)c1ncnc2nc[nH]c12`: the inhibition is 36.9%.

As to `Cc1cc(/C=c2\sc3nc4ccccc4n3c2=O)c(C)n1-c1ccc(C(=O)O)cc1`, the inhibition was 20.6%.

For `O=C(CCCCC(=O)NCCCc1ccccc1)NCCCc1ccccc1`, the inhibition was -23.1%.

On to `CCCC(c1nnnn1C(C)(C)C)N1CCN(c2ccccc2)CC1` (stereo not drawn), for which the inhibition is -12.7%.

Consider `O=C(N/N=C/c1ccc(OCC(=O)N2CCOCC2)cc1)c1ccccc1Cl`, for which the inhibition is -15.5%.

Regarding `O=C(CCCN1C(=O)S/C(=C/C=C/c2ccccc2)C1=O)Nc1ccc(C(=O)O)cc1`, the inhibition was -38%.

On to `COc1ccc(C(=O)/C=C/C(=O)N(CC(=O)NC2CCCCC2)Cc2ccc(F)cc2)c(O)c1`, for which the inhibition is 16.3%.

For the molecule `O=C1CC(c2ccccc2)=NN1c1nc(-c2ccccc2)cs1`, the inhibition is 65.7% (active).

For `N=C1/C(=C/c2cccs2)C(=O)N=C2SN=C(SCc3ccccc3)N12`, the inhibition was 80.4% (active).

Regarding `NC(=O)N/N=C(/CCCCCC/C(=N\NC(N)=O)c1ccccc1)c1ccccc1`, the inhibition is 36.6% (active).

Turning to `Cc1ccccc1S(=O)(=O)Cc1ccc(C(=O)N2CCN(c3ccccc3F)CC2)o1`, the inhibition was 21.3%.

Regarding `Cc1cccnc1CN1CCN(C(=O)CCc2nnc(CCc3ccccc3)o2)CC1`, the inhibition was -55.3%.

Turning to `Cc1ccc(C(=O)Nc2cccnc2Cl)cc1Cl`, the inhibition is -74.4%.

As to `O=C(N/C(=C/c1ccc(Br)cc1)C(=O)N1CCCC1=O)c1ccco1`, the inhibition was 63.5% (active).

As for `CCOc1cc(/C=C2\COc3ccccc3C2=O)ccc1OCC(=O)N(C)C`, the inhibition was 30.7%.

For the molecule `CCc1cc(-c2[nH]ncc2-c2ccc(OC)cc2)c(O)cc1O`, the inhibition was 12.6%.

For the molecule `C#CCOC(=O)c1cc(Cl)c(=O)n(Cc2ccc(Cl)cc2Cl)c1`, the inhibition is 12.3%.

In the case of `Cc1ccc(Cl)cc1N1CCN(S(=O)(=O)c2ccc3[nH]c(=O)ccc3c2)CC1`, the inhibition is 5.1%.

With `Cc1cc(C2=NNC(=NC3CC3)SC2)c(C)n1-c1c(C)n(C)n(-c2ccccc2)c1=O`, the inhibition is -12.6%.

`CC(/C=C/c1ccccc1)=N/NC(=O)CNC(=O)c1ccc2c(c1)OCO2`: the inhibition was 5.3%.

Take `COc1cc(/C=C/c2ccc3c(Br)cc(Br)c(O)c3n2)ccc1O`: the inhibition was 79.9% (active).

As for `N#Cc1cc2c(nc1SCc1cccnc1)CCCC2`, the inhibition is -35.1%.

For the molecule `O=C(CSc1nc2scc(-c3ccccc3)c2c(=O)[nH]1)N1CCCCC1`, the inhibition was -9.2%.

For `COc1ccc(CC(=O)Oc2ccc(F)cc2)cc1`, the inhibition is -9.7%.

With `COc1ccc(C(O)c2nc3ccccc3n2C)cc1OC` (stereo not drawn), the inhibition is 33.1%.

`Cc1cc(C(=O)NCCc2ccccc2)c2cc(F)ccc2n1`: the inhibition is 1.9%.

Turning to `C=CCN(c1ccccc1C(=O)O)S(=O)(=O)c1ccc(C)cc1`, the inhibition is -26.8%.

On to `Cc1onc(C(=O)NN)c1C(=O)Nc1ncc(C(F)(F)F)cc1Cl`, for which the inhibition is -8.1%.

As for `O=C(CN1CCCCC1)Nc1ccc(N2CCCCCC2)cc1`, the inhibition is -21%.

For the molecule `Cc1ccc(COc2ccc(-c3nnco3)cc2)cc1`, the inhibition was -12.2%.

As to `O=C(CCc1ccccc1Cl)Nc1cccc(S(=O)(=O)N2CCCC2)c1`, the inhibition was -16.3%.

For `CC1=C(C(=O)N(C)C)C(c2cccc(Cl)c2)NC(=O)N1` (stereo not drawn), the inhibition is -23.2%.

On to `CC(C)c1nc2ccccc2n1CC(O)COC1CCCCC1` (stereo not drawn), for which the inhibition was -23.2%.

With `Nc1ccc(NC2C[C@@H](C(=O)O)NC2=O)cc1` (stereo partly drawn), the inhibition is -25.3%.

Regarding `CCCCn1c2c(c(=N)c3ccccc31)CCC2`, the inhibition is -6.7%.

In the case of `O=C1c2[nH]nc(-c3ccccc3O)c2C(c2ccc(F)cc2)N1Cc1ccco1` (stereo not drawn), the inhibition is 53.4% (active).

Turning to `O=C(Nc1nc2c(F)cc(F)cc2s1)c1ccco1`, the inhibition was -3.5%.

For `O=C(CSc1ccccn1)Nc1nonc1[N+](=O)[O-]`, the inhibition is 57.6% (active).

With `Oc1nc(Nc2ccccc2)sc1/C=C1\C=Nc2ccccc21`, the inhibition was -13.5%.

As for `COc1cccc(CNC(=O)Cc2ccc(Br)cc2)c1`, the inhibition was -16.7%.

Take `CC(=O)Nc1cccc(C(=O)/C=C/c2ccc(/C=C/C(=O)c3cccc(NC(C)=O)c3)cc2)c1`: the inhibition was 85.5% (active).

As for `COc1ccc(CCNC2CC(=O)N(C3CCCCC3)C2=O)cc1OC` (stereo not drawn), the inhibition was -7.3%.

As for `O=C(O)CSc1nnc(-c2ccc(Cl)cc2Cl)n1-c1ccc(Br)cc1`, the inhibition is 14.7%.

As to `CC(C)C1CC(c2ccccc2)(C(CN)CO)CCO1` (stereo not drawn), the inhibition is -22.3%.

`Cc1cccc(NC(=S)NNC(=S)NC2CCCCC2)c1C`: the inhibition was -15.3%.

As for `CCC(=O)NC(C)C(c1cccs1)N1CCN(Cc2ccccc2)CC1` (stereo not drawn), the inhibition was -18.4%.

On to `NC(=O)N1N=C2/C(=C/c3ccccc3)CCCC2C1c1ccccc1` (stereo not drawn), for which the inhibition is -6.2%.

Turning to `CCCCN(C(=O)CCC(=O)Nc1cc(C)on1)C(C(=O)NC1CCCC1)c1ccccc1OCC` (stereo not drawn), the inhibition was -32.8%.

On to `Cc1ccc(S(=O)(=O)NC(C)C(=O)Nc2ccc3c(c2)OCO3)cc1` (stereo not drawn), for which the inhibition is -7.4%.

As for `O=C(c1cc(-c2ccc(F)cc2)on1)N1CCCCCC1`, the inhibition was -53.7%.

As to `CN(Cc1ccccc1)C(=O)CCC(=O)N(C)Cc1ccccc1`, the inhibition is -41.2%.

Take `CC(=O)c1ccc(-n2nncc2C(C)(C)C)cc1`: the inhibition was 60.5%.

`O=C(c1cnn(C(=O)c2cccc(S(=O)(=O)N3CCOCC3)c2)c1)c1ccccc1O`: the inhibition was 9.5%.

Turning to `COc1ccc(CC(=O)N/N=C\c2cc(Br)c(O)c(Br)c2)cc1`, the inhibition is 17%.

`COc1cc(Br)cc(/C=C/c2ccc3cccc(O)c3n2)c1OC`: the inhibition is 23%.

On to `CC(Cl)C(=O)N1c2ccccc2CCc2ccccc21` (stereo not drawn), for which the inhibition is 19.8%.

Regarding `Cc1nn(C)cc1CNC(=O)c1ccc(Br)o1`, the inhibition was -3.1%.

`CC1=CC(C)(C)Nc2ccc(OC(=O)CN3C(=O)c4ccccc4C3=O)cc21`: the inhibition is 21.8%.

With `N#C/C(=C\c1cccc([N+](=O)[O-])c1)C(=O)NCC1CCCO1` (stereo not drawn), the inhibition was -21%.

As for `CC(=O)C(=Cc1ccc(C(=O)O)cc1)C(C)=O`, the inhibition is -17.7%.

Take `O=[N+]([O-])c1ccccc1C1Nc2cccc3cccc(c23)N1`: the inhibition is 105% (active).

`Cc1ccc(CS(=O)(=O)CCC(=O)NCCC(C)C)cc1`: the inhibition was -16.6%.

With `COc1ccc(-c2nc(CN3CCN(c4ccccc4OC)CC3)c(C)o2)cc1`, the inhibition is -31.1%.

As to `O=[N+]([O-])c1cc(S(=O)(=O)N2CCCC2)ccc1N/N=C1/CCCc2ccccc21`, the inhibition is 13.3%.

On to `O=C(Nc1nncs1)C1COc2ccccc2O1` (stereo not drawn), for which the inhibition is -18.9%.

With `O=C(CN1C(=O)/C(=C/c2ccccc2F)Sc2ccccc21)NCc1cccnc1`, the inhibition is 59.2% (active).

With `Cc1cc(NC(=O)CSc2nc3ccsc3c(=O)n2CCCC(=O)NCCc2ccccc2)no1`, the inhibition is -20%.

`N#CC(C#N)=C1C=CC=CN1/C(=C\c1ccco1)C(=O)c1ccc(Cl)cc1`: the inhibition was 104% (active).

For the molecule `Cc1ccc(N=Nc2[nH]c3ccccc3c2O)cc1`, the inhibition is -16%.
